Results published in PubChem BioAssay AID504773 (Broad Institute, 2011).
Results with a measured potency or affinity are listed apart.

molecular target: Golgi-associated PDZ and coiled-coil motif-containing protein (Homo sapiens) (UniProt Q9HD26); test: CAL PDZ peptide-binding inhibitors, dose response, biochemical, fluorescence polarization, Cerulean-tagged CAL PDZ, cherry-picks (AID 504773); details: 1 h; series mostly up to 50 µM; activity change, negative = inhibition: at the top concentration;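 also: 0% = DMSO neutral wells and -100% = excess unlabeled competitor peptide wells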

Activity change, negative = inhibition, inactive:
Cc1cccc(CN2CCc3c([nH]c4ccccc34)C2CC(C)C)n1 (centres undefined) 7.87%, O=C1c2ccccc2C(=O)N1CSc1nnnn1-c1ccccc1 13.4%, N#C/C(=C\c1c[nH]c2ccccc12)C(=O)NC1CC1 -24%, COC(=O)CN1C(=O)C(O)=C(C(C)=O)C1c1ccc([N+](=O)[O-])cc1 (centres undefined) 15.1%, COc1ccc(C(CNC(=O)COc2ccccc2-c2ccccc2)N2CCOCC2)cc1 (centres undefined) -0.19%, CN=c1scc(C)n1/N=C/c1cc(Br)c(O)c(Br)c1 12.3%, COc1ccc(Oc2nc3c(c(=O)n(C)c(=O)n3C)n2C)cc1 8.81%, c1cc(-c2nnc(-c3ccncc3)o2)ccn1 18.2%, Cc1ccc(NC(=O)N2CCCC2C(=O)NCC2CCCO2)cc1 (centres undefined) 7.35%, CS(=O)(=O)c1ccc2nc(NC(=O)CN3C(=O)C4CC=CCC4C3=O)sc2c1 (centres undefined) 7.85%, O=C(c1cccc(Oc2c(Cl)cccc2[N+](=O)[O-])c1)N1CCOCC1 6.74%, O=C(c1ccccc1)C(CCc1ccccn1)CCc1ccccn1 -15.5%, CCOC(=O)CCNC(=O)N1CCCC(CNS(=O)(=O)Cc2ccccc2)C1 (centres undefined) -0.597%, Cc1ccnc2nc(C(=O)OCCOc3ccc(F)cc3)nn12 -16.9%, CCOc1ccc(C(=O)NC2CC3CCCC(C2)N3Cc2ccccc2)cc1 (centres undefined) -24.1%, O=C(COC(=O)c1cccc(O)c1)NC(=O)Cc1ccccc1 7.51%, CCN(CC(=O)Nc1cc(Cl)cc(Cl)c1)CC(=O)NC1CCS(=O)(=O)C1 (centres undefined) -16.5%, C=CCn1c(NC(=O)c2ccco2)nc2ccccc21 -32.2%, CCCCN(CCCC)CCNC(=O)c1ccc2nc(-c3ccccc3NC(C)=O)c(=O)[nH]c2c1 24.7%
